# Data reported in PubChem BioAssay (Tox21).
# Several values for one entry are separate records, joined by “and”; a condition that tells them apart may be missing. Equal values may be shown once. Inconclusive results are not listed. A call without a number means that no potency is given here. Values without a mark were called inactive. Activity calls are given as the source filed them. Unless noted, the call rests on the fitted dose curve; in most records, active means well fitted curve in the direction sought with a large enough effect in the repeat runs; inconclusive means weak or mixed curves; inactive means no such curve, though single readings can be large; an effect the other way counts as inactive or inconclusive.
# Assays:
# [1] = qHTS assay to identify small molecule antagonists of the retinoid-related orphan receptor gamma (ROR-gamma) signaling pathway - cell viability counter screen (AID 1159520); further: nearly all actives have a fitted effect of over 50% in size; further: potency means the concentration at half of the fitted maximal effect
# How it was run: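 Tet-on ROR gamma CHO cells (1,000/well) were plated 4 hr, given compounds in DMSO for 2 hr at 37 C, then induced with 1 uM final doxycycline for 16 hr. Viability was read as ATP by CellTiter-Glo luminescence after 30 min.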
# [2] = target: Nuclear receptor ROR-gamma (Homo sapiens) (UniProt P51449); assay: qHTS assay to identify small molecule antagonists of the retinoid-related orphan receptor gamma (ROR-gamma) signaling pathway (AID 1159521; further: nearly all actives have a fitted effect of over 50% in size; further: potency means the concentration at half of the fitted maximal effect)
# How it was run: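 Inducible-expression reporter assay: doxycycline (1 uM final) switched on RORγ in CHO cells bearing a ROR response element-luciferase construct, with test compounds present from 2 h beforehand. Decreased luminescence after 16 h defined antagonist activity.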
# [3] = qHTS assay to identify small molecule agonists of the AP-1 signaling pathway - cell viability counter screen (AID 1159525; calls by dose curve; further: nearly all actives have a fitted effect of over 55% in size; further: potency means the concentration at half of the fitted maximal effect)
# How it was run: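 ME-180 AP-1-bla, 2500 cells/well, Opti-MEM + 0.5% dialyzed FBS; overnight 37 °C; cpd 15-pt titration, 5 h 37 °C; CellTiter-Glo 30 min RT; luminescence read; normalised to TOAB and DMSO controls.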
# [4] = qHTS assay to identify small molecule agonists of the AP-1 signaling pathway (AID 1159526; calls by dose curve)
# [5] = qHTS assay to identify small molecule agonists of the RXR signaling pathway - cell viability counter screen (AID 1159529); further: nearly all actives have a fitted effect of over 50% in size; further: potency means the concentration at half of the fitted maximal effect; on activity change, negative = cytotoxicity: series mostly up to about 77 µM
# How it was run: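 Counter screen: CellTiter-Glo luminescence. Cells: RXR-alpha-UAS-bla HEK 293T. Medium: 2% charcoal-stripped FBS. Treatment: 16 h, 37 C. Reagent incubation: 30 min, RT.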
# [6] = qHTS assay to identify small molecule antagonists of the retinoid acid receptor (RAR) signaling pathway - cell viability counter screen (AID 1159551); further: nearly all actives have a fitted effect of over 35% in size
# How it was run: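 Seed C3RL4 cells; next day add compound, then retinol to 1 uM final; incubate 6 h at 37 C; add CellTiter-Glo; read luminescence after 30 min at RT.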
# [7] = target: Retinoic acid receptor RXR-alpha (Homo sapiens) (UniProt P19793); assay: qHTS assay to identify small molecule agonists of the RXR signaling pathway (AID 1159527; calls by dose curve; further: nearly all actives have a fitted effect of over 35% in size)
# How it was run: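 Compounds in DMSO were added to RXR-alpha-UAS-bla HEK 293T cells kept in 2% charcoal-stripped serum, and incubated 16 hr at 37 C with 5% CO2. Reporter signal came from a 2 hr B/G FRET substrate step.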
# [8] = qHTS assay to identify small molecule antagonists of the peroxisome proliferator-activated receptor delta (PPARd) signaling pathway - cell viability counter screen (AID 743213); further: potency means the concentration at half of the fitted maximal effect; nearly all actives have a fitted effect of over 50% in size
# How it was run: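 Viability counter-screen, qHTS format: PPARd-bla HEK293H, L165041 300 nM final, 17 h compound exposure at 37 C, CellTiter-Glo luminescence after 30 min RT.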
# [9] = qHTS assay to identify small molecule agonists of the farnesoid-X-receptor (FXR) signaling pathway - cell viability counter screen (AID 743218); further: potency means the concentration at half of the fitted maximal effect; nearly all actives have a fitted effect of over 45% in size
# How it was run: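 After 16 h at 37 C with test compounds, FXR-bla HEK 293T cells were given LiveBLAzer B/G substrate for 2 h at RT and then CellTiter-Glo; luminescence was taken after 30 min.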
# [10] = qHTS assay to identify small molecule antagonists of the farnesoid-X-receptor (FXR) signaling pathway - cell viability counter screen (AID 743221; active means well fitted cell-killing curve with a large enough effect in the repeat runs, not every such curve was filed as active)
# How it was run: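 Cytotoxicity is taken from ATP luminescence (CellTiter-Glo, 30 min, room temperature) in FXR-bla HEK 293T cells previously incubated 16 h at 37 C with compound and chenodeoxycholic acid at 50 uM final.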
# [11] = qHTS assay to identify small molecule agonists of the vitamin D receptor (VDR) signaling pathway - cell viability counter screen (AID 743224)
# How it was run: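 Here cell health was gauged by luminescent ATP detection (CellTiter-Glo, 30 min RT) in VDR-bla cells that had been incubated with test compounds for 16 h at 37C and 5% CO2.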
# [12] = qHTS assay to identify small molecule antagonists of the vitamin D receptor (VDR) signaling pathway - cell viability counter screen (AID 743225)
# How it was run: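 Same-well multiplex: following 16 h treatment of HEK 293T cells carrying a UAS-driven beta-lactamase reporter with compound and agonist (3 nM final), and a 2 h FRET substrate step, CellTiter-Glo was added and luminescence read after 30 min.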
# Retinoic acid receptor RXR-alpha (Homo sapiens), sequence (P19793 whole entry, looked up): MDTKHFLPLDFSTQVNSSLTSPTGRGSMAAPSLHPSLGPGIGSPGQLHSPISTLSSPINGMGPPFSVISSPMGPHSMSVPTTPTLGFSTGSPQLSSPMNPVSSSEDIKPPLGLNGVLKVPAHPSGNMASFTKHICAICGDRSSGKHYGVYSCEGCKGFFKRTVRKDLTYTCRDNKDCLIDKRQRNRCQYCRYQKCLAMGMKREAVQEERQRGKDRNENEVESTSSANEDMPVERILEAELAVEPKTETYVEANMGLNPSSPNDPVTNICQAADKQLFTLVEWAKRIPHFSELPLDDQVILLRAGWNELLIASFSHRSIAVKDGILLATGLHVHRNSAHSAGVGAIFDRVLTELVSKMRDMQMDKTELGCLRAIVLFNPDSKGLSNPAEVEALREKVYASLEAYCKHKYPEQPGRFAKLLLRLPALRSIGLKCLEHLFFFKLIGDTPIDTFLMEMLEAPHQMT
smiles,measurement,setting,value
CC(C)c1ccccc1N,Potency,[1],inactive
same,Potency,[2],inactive
same,Potency,[3],inactive
same,Potency,[4],inactive
same,Potency,[5],inactive
same,Potency,[6],inactive
CO[Si](CCC1CCC2OC2C1)(OC)OC (centres undefined),Potency,[1],inactive
same,Potency,[3],inactive
same,Potency,[4],inactive
same,Potency,[7],inactive
same,Potency,[5],inactive
same,Potency,[6],inactive
CC1=C(/C=C/C(C)=C/C=C/C(C)=C/C(=O)Nc2ccc(O)cc2)C(C)(C)CCC1,Potency,[8],12.6 µM (active) and 7.5 µM (active)
same,Potency,[9],44.8 µM (active) and 11.9 µM (active)
same,Potency,[10],56.4 µM (active) and 26.6 µM (active)
same,Potency,[11],14.2 µM (active) and 10.6 µM (active)
same,Potency,[12],14.2 µM (active) and 10.7 µM (active)
same,Potency,[1],31.4 µM (active) and 13.3 µM (active)
same,Potency,[2],19.8 µM (active) and 8.41 µM (active)
same,Potency,[3],44.8 µM (active)
same,Potency,[5],35.6 µM (active) and 12 µM (active)
O=S(O)O,"activity, negative = cytotoxicity",[1],14% [at 19 µM]
same,"viability change, negative = cytotoxic",[3],5.55% [at 15.8 µM]
same,activation,[4],2.22% [at 15.8 µM]
same,activation,[7],-2.24% [at 15.8 µM]
same,"activity change, negative = cytotoxicity",[5],-0.924% [at 15.8 µM]
same,"activity change, negative = cytotoxicity",[6],-0.573% [at 19 µM]
CCO[Si](C)(C)OCC,Potency,[1],inactive
same,Potency,[2],inactive
same,Potency,[3],inactive
same,Potency,[4],inactive
same,Potency,[5],inactive
same,Potency,[6],inactive
CCOC(/C=C(\C)CCC=C(C)C)OCC,Potency,[1],inactive
same,Potency,[3],inactive
same,Potency,[4],inactive
same,Potency,[7],inactive
same,Potency,[5],inactive
same,Potency,[6],inactive
CCc1ccc(C)nc1,Potency,[1],inactive
same,Potency,[3],inactive
same,Potency,[4],inactive
same,Potency,[7],inactive
same,Potency,[5],inactive
same,Potency,[6],inactive
Cn1cccc1,Potency,[1],inactive
same,Potency,[3],inactive
same,Potency,[4],inactive
same,Potency,[5],inactive
CN1CN(C)CN(C)C1,Potency,[1],inactive
same,Potency,[3],inactive
same,Potency,[4],inactive
same,Potency,[7],inactive
same,Potency,[5],inactive
same,Potency,[6],inactive
CCC(C)c1ccccc1 (centres undefined),Potency,[1],inactive
same,Potency,[2],inactive
same,Potency,[3],inactive
same,Potency,[4],inactive
same,Potency,[5],inactive
same,Potency,[6],inactive
OCCCc1cccnc1,Potency,[1],inactive
same,Potency,[3],inactive
same,Potency,[4],inactive
same,Potency,[7],inactive
same,Potency,[5],inactive
same,Potency,[6],inactive
C=C(C)CCCC,Potency,[1],inactive
same,Potency,[3],inactive
same,Potency,[4],inactive
same,Potency,[5],inactive
same,Potency,[6],inactive
CC1CCCCC1,Potency,[1],inactive
same,Potency,[2],inactive
same,Potency,[3],inactive
same,Potency,[4],inactive
same,Potency,[5],inactive
same,Potency,[6],inactive
c1ccc2c(c1)CCC2,Potency,[1],inactive
same,Potency,[2],inactive
same,Potency,[3],inactive
same,Potency,[4],inactive
same,Potency,[5],inactive
same,Potency,[6],inactive
O=C[C@H](O)[C@H](O)[C@H](O)CO,Potency,[1],inactive
same,Potency,[3],inactive
same,Potency,[4],inactive
same,Potency,[7],inactive
same,Potency,[5],inactive
same,Potency,[6],inactive
Cc1cccc(C)n1,Potency,[1],inactive
same,Potency,[2],inactive
same,Potency,[3],inactive
same,Potency,[4],inactive
same,Potency,[5],inactive
same,Potency,[6],inactive
O=C1OC(=O)c2ccc3c4c(ccc1c24)C(=O)OC3=O,Potency,[1],inactive
same,Potency,[2],inactive
same,Potency,[3],inactive
same,Potency,[4],inactive
same,Potency,[5],inactive
same,Potency,[6],inactive
CCCCCCCCCCCCCc1ccccc1,Potency,[1],inactive
same,Potency,[2],inactive
same,Potency,[3],inactive
same,Potency,[4],inactive
same,Potency,[5],inactive
same,Potency,[6],inactive
COc1cccc(O)c1,Potency,[1],inactive
same,Potency,[3],inactive
same,Potency,[4],inactive
same,Potency,[7],inactive
same,Potency,[5],inactive
CC(C)=CCCC(C)O (centres undefined),Potency,[1],inactive
same,Potency,[3],inactive
same,Potency,[4],inactive
same,Potency,[7],inactive
same,Potency,[5],inactive
same,Potency,[6],inactive
OCCN1CN(CCO)CN(CCO)C1,Potency,[1],inactive
same,Potency,[2],inactive
same,Potency,[3],inactive
same,Potency,[4],inactive
same,Potency,[5],inactive
same,Potency,[6],inactive
CC(C)=CCCC(C)CCOC(=O)C(C)C (centres undefined),Potency,[1],inactive
same,Potency,[3],inactive
same,Potency,[4],inactive
same,Potency,[7],inactive
same,Potency,[5],inactive
same,Potency,[6],inactive
OCCCCl,Potency,[1],inactive
same,Potency,[2],inactive
same,Potency,[3],inactive
same,Potency,[4],inactive
same,Potency,[5],inactive
same,Potency,[6],inactive
C=CC(C)C#N (centres undefined),Potency,[1],inactive
same,Potency,[3],inactive
same,Potency,[4],inactive
same,Potency,[7],inactive
same,Potency,[5],inactive
same,Potency,[6],inactive
CN(C)CCN1CCOCC1,Potency,[1],inactive
same,Potency,[2],inactive
same,Potency,[3],inactive
same,Potency,[4],inactive
same,Potency,[5],inactive
same,Potency,[6],inactive
